Experimental data published in the supplement of paper PMC11732987, “Enantioselective OTUD7B fragment discovery through chemoproteomics screening and high-throughput optimisation” (Communications Chemistry, 2025).

Columns and labels:
Test in all cases: log2 ratio of Biotin-Ahx-Ub-VS probe labelling (fragment/DMSO); higher = less target engagement (more negative = stronger competition), active = hit call of the paper (q ≤ 0.05, log2 ratio ≤ -1)
Settings in all cases: compound concentration: 200 uM; treatment time: 3 h
[1] = target: USP34 (UniProt Q70CQ2)
Procedure, shortened: (§1)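 Labelling with Biotin-Ahx-Ub-VS (0.5 µM final, 1 h) followed a 3 h triplicate treatment of HEK293T lysate (495 µg per sample, Tris/CHAPS/IGEPAL buffer with protease inhibitors) with fragment at 200 µM or vehicle. Labelled DUBs were NeutrAvidin-enriched, digested with LysC and trypsin, and run by diaPASEF LC-MS/MS. The values, average log2 fragment/vehicle ratios by unpaired t-test, come from global-median-normalised Spectronaut label-free quantities. Proteins with ≥2 unique peptides were used.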

[2] = target: T1, USP36 (UniProt Q9P275)
T1 sequence (whole entry): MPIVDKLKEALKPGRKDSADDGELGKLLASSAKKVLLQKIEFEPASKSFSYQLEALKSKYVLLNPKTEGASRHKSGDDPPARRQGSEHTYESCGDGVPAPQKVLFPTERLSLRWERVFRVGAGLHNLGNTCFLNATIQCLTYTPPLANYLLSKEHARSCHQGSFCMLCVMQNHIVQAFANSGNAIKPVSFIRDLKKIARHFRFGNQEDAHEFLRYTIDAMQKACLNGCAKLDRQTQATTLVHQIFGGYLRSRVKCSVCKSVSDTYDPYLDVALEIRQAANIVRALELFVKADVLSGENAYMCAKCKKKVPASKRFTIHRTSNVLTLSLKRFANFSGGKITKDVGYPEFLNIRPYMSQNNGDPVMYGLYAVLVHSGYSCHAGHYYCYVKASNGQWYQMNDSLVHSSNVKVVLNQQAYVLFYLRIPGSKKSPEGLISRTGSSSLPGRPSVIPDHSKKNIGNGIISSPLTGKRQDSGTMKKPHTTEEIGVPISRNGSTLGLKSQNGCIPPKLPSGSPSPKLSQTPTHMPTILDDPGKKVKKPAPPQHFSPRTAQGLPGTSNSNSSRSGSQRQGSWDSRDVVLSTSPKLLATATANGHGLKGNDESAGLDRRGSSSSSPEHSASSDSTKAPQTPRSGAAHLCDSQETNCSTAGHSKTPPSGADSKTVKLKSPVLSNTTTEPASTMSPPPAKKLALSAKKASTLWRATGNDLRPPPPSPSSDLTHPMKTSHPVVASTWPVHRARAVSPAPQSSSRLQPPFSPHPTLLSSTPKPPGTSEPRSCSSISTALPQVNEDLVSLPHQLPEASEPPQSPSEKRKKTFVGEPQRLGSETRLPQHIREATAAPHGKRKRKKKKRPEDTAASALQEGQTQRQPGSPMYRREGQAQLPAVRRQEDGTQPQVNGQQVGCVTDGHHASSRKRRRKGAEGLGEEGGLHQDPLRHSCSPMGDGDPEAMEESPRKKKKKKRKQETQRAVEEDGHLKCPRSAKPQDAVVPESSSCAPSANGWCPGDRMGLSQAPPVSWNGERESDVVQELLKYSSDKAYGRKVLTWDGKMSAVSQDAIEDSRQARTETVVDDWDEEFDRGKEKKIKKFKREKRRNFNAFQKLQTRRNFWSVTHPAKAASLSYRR
Procedure, shortened: as §1

[3] = target: T2, USP38 (UniProt Q8NB14)
T2 sequence (whole entry): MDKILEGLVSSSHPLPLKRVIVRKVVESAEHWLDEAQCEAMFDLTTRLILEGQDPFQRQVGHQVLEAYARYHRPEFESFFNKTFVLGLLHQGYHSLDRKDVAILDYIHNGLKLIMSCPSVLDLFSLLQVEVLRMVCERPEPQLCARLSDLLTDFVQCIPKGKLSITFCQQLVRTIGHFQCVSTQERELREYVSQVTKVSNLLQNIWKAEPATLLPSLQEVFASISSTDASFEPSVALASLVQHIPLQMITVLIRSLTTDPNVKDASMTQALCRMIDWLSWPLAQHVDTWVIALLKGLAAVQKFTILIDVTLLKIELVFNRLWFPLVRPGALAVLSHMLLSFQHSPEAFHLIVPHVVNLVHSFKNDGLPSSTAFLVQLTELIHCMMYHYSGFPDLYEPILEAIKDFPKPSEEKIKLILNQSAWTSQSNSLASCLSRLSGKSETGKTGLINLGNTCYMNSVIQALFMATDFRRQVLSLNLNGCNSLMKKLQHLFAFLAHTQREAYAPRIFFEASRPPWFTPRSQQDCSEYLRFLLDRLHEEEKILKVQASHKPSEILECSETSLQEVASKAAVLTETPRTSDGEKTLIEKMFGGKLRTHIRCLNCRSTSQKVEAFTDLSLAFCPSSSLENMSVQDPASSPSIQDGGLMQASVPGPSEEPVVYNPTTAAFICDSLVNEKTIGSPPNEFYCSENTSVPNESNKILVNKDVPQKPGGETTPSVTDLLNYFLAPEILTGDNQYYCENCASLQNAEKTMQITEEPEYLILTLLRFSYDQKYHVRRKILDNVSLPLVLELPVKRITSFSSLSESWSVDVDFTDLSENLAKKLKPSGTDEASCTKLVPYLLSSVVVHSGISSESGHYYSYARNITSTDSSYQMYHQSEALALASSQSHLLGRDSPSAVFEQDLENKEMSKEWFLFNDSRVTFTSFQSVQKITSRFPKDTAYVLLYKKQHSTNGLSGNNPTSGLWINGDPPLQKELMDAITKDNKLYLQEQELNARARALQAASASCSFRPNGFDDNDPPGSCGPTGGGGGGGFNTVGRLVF
Procedure, shortened: as §1

[4] = target: T3, USP39 (UniProt Q53GS9)
T3 sequence (whole entry): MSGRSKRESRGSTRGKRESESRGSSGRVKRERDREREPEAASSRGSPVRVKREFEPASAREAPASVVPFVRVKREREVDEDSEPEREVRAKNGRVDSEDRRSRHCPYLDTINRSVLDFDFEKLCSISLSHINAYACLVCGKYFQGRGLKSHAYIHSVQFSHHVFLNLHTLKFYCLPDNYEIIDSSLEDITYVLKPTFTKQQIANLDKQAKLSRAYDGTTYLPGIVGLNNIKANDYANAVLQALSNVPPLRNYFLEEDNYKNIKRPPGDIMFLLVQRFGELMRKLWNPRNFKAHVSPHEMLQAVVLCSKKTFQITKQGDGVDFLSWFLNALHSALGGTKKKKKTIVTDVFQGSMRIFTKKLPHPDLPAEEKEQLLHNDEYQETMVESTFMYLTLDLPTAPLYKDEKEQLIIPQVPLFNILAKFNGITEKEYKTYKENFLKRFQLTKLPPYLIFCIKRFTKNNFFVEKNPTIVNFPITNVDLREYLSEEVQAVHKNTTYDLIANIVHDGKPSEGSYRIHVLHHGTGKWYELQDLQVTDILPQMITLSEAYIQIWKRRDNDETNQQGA
Procedure, shortened: as §1

[5] = target: T4, USP4 (UniProt Q13107)
T4 sequence (whole entry): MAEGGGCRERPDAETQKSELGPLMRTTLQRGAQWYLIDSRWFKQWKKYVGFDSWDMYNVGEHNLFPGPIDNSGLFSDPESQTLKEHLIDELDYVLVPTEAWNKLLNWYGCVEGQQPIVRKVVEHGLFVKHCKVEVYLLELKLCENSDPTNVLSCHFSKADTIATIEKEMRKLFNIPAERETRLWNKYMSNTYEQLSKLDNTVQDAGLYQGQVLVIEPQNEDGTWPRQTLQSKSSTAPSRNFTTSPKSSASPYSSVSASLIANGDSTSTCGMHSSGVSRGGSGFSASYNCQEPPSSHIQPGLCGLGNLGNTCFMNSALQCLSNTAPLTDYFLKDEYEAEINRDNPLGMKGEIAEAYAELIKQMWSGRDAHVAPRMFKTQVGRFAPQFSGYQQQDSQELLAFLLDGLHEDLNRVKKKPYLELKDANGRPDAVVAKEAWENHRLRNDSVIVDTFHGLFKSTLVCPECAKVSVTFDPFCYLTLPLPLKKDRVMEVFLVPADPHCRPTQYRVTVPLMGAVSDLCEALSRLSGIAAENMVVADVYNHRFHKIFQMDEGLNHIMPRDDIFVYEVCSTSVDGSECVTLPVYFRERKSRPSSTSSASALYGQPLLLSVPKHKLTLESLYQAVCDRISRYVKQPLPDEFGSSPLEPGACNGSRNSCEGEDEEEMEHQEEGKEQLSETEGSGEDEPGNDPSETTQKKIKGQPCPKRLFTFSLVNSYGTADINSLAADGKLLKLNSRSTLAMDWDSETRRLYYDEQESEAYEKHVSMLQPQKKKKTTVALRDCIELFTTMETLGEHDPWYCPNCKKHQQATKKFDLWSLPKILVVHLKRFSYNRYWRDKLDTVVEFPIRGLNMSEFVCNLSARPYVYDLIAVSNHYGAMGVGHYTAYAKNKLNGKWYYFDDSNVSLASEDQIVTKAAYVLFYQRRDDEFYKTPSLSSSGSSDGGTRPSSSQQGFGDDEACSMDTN
Procedure, shortened: as §1

Measured: log2 ratio of Biotin-Ahx-Ub-VS probe labelling

USP34, sequence (Q70CQ2 whole entry, the tested form may be a part): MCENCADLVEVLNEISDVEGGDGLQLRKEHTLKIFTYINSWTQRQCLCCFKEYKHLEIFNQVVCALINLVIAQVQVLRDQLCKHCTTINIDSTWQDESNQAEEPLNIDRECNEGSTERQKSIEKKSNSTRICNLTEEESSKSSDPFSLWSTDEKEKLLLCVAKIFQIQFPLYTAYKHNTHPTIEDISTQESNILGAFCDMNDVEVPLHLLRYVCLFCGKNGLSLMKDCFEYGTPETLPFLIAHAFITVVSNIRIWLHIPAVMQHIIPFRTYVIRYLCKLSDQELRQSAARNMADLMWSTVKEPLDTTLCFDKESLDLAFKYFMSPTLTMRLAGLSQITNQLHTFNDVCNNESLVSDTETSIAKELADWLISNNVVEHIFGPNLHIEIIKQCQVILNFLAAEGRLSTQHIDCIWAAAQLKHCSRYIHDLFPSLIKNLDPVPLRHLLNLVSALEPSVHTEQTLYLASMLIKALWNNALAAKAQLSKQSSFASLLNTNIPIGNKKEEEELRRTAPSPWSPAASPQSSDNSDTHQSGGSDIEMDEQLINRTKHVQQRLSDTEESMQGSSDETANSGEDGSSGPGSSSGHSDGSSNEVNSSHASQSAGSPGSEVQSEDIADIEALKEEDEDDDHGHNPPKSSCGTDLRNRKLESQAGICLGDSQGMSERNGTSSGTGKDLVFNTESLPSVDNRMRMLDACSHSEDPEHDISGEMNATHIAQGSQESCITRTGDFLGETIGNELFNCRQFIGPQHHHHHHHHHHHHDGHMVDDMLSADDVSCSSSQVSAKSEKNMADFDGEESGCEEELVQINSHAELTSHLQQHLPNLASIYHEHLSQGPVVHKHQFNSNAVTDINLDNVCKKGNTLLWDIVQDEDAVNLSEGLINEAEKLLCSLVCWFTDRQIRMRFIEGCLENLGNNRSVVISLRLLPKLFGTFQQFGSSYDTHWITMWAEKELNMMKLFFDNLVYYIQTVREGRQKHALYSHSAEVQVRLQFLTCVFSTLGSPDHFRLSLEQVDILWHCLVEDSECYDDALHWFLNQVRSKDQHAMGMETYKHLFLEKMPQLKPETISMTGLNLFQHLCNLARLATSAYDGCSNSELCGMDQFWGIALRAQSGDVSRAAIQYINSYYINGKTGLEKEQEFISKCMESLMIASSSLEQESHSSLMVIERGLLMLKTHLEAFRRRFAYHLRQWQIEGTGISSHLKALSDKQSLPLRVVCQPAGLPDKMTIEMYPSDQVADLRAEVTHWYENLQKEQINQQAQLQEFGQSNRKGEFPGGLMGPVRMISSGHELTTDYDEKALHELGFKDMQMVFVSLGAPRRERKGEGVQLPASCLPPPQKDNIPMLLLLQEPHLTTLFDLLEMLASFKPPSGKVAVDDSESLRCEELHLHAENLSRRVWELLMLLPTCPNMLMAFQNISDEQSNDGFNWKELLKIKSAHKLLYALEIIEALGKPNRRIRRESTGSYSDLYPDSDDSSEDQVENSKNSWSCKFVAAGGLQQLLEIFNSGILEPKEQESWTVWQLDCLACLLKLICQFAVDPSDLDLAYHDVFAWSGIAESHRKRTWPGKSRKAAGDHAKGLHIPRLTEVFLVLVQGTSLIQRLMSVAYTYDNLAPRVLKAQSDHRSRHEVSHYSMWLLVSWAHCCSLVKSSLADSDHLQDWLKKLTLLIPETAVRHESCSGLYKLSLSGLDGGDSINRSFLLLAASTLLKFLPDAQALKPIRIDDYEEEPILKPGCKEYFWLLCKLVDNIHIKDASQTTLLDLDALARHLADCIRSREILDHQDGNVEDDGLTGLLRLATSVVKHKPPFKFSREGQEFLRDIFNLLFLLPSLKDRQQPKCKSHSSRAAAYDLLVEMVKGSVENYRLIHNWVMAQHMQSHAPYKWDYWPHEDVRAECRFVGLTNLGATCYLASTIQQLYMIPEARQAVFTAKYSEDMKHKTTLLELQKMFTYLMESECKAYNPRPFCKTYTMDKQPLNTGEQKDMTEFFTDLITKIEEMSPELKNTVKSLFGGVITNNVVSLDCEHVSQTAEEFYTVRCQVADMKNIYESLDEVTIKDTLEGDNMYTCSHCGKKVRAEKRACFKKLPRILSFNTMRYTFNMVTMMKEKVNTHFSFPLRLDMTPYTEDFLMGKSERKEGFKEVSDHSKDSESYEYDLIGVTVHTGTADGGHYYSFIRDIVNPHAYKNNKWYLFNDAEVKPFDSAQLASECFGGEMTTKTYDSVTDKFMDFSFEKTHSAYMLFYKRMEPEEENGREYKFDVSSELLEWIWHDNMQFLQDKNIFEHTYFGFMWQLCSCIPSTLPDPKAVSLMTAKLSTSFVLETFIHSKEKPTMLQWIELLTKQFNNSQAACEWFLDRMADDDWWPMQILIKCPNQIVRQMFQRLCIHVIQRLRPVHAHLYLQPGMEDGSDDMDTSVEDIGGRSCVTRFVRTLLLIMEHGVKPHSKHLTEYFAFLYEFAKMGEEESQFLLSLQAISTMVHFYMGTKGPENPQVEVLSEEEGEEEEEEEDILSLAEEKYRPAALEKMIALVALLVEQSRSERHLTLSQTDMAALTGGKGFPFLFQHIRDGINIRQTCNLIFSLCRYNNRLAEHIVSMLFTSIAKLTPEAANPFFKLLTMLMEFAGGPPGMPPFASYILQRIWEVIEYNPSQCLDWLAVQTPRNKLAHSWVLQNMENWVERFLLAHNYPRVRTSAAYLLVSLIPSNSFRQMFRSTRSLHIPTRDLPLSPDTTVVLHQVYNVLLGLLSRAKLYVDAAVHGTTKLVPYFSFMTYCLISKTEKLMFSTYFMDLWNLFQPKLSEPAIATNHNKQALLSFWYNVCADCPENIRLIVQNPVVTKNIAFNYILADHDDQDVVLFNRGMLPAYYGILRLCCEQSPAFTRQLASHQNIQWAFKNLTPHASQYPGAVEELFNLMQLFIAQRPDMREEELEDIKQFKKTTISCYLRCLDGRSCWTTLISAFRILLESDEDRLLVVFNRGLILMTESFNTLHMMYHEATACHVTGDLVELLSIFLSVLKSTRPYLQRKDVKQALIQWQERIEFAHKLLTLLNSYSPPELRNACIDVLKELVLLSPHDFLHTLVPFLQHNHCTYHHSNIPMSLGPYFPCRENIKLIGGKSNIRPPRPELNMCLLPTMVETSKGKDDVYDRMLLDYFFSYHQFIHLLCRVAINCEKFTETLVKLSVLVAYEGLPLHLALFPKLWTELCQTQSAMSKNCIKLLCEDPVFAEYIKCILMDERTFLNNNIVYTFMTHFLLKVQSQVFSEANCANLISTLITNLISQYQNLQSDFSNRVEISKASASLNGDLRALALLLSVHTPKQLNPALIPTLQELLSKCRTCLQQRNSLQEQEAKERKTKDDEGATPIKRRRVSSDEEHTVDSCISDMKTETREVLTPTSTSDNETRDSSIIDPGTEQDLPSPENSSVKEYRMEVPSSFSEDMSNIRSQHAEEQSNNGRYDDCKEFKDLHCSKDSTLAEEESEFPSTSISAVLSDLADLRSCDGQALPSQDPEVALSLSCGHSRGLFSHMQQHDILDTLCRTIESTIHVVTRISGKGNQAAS

O=C(CCl)NCc1cccc(F)c1
inactive: [1] -0.0351 | [2] -0.312 | [3] 0.0703 | [4] -0.114 | [5] -0.0159
